# Results filed as inconclusive are left out. Activity calls are given as the source filed them. How the source made its calls, unless noted: active means hit-call score of the fitted dose curve at least 0.9, where 1 is the maximum; inactive means score below 0.9.
# Tests used:
# [1] = biological target: Paired box protein Pax-6 (Homo sapiens) (UniProt P26367); assay: ATG_Pax6_CIS: Attagene CIS-FACTORIAL HepG2 Assay for human Paired Box 6 (PAX6) (AID 2282956); settings: HepG2 CIS-FACTORIAL PAX6 reporter transcription, RNA readout; actives raise or lower the signal
# Chain of Paired box protein Pax-6 (Homo sapiens) (P26367 whole entry, looked up): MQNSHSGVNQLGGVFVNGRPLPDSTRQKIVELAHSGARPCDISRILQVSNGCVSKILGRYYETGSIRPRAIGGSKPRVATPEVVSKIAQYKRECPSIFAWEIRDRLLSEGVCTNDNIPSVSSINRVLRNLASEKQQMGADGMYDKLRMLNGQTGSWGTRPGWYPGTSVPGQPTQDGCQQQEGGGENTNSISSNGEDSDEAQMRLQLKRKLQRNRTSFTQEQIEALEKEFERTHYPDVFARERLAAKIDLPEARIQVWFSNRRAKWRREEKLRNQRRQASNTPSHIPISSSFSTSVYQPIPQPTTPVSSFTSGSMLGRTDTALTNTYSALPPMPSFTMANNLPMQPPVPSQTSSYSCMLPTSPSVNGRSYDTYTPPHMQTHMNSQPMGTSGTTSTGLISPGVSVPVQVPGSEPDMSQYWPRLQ
# How it was run: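 HepG2 cells transiently transfected with cis-promoter-driven multiplexed reporter units sensing endogenous transcription factor activity; 24 h chemical exposure. Reporter mRNA quantified by RT-PCR, 6-FAM labelling, HpaI digestion and capillary electrophoresis; bidirectional fit versus DMSO baseline.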
# [2] = ATG_PXRE_CIS: Attagene CIS-FACTORIAL HepG2 Assay for human Pregnane X Receptor Element (PXRE) (AID 2282957); settings: HepG2 Attagene CIS-FACTORIAL PXRE reporter, mRNA; actives raise or lower the signal
# How it was run: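 Cis-element reporter mRNA in human hepatoma HepG2 cells is measured 24 h post-dosing by RT-PCR, primer-extension labeling and capillary electrophoresis; gain or loss of signal is fitted relative to DMSO.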
# [3] = ATG_PPRE_CIS: Attagene CIS-FACTORIAL HepG2 Assay for human Peroxisome Proliferator-activated Response Element (PPRE) (AID 2282958); settings: HepG2 PPRE cis-element reporter, Attagene transcription factor profiling; actives raise or lower the signal
# How it was run: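 Measured endpoint: PPRE-controlled reporter mRNA, detected by RT-PCR and capillary electrophoresis fluorescence, from transiently transfected HepG2 cells 24 h after dosing. Curves fitted in both directions using DMSO baseline.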
# [4] = ATG_Sox_CIS: Attagene CIS-FACTORIAL HepG2 Assay for human SRY-box transcription factor (SOX) (AID 2282960); settings: HepG2 Attagene cis-factorial SOX reporter, mRNA; actives raise or lower the signal
# How it was run: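 Gain- or loss-of-signal endpoint, fitted bidirectionally with DMSO as negative control. Based on reporter mRNA from transfected HepG2 cells harvested 24 h post-treatment and quantified via RT-PCR and capillary electrophoresis.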
# [5] = ATG_SREBP_CIS: Attagene CIS-FACTORIAL HepG2 Assay for human Sterol Regulatory Element Binding (SREBP) (AID 2282962); settings: HepG2 Attagene cis-factorial SREBP reporter, mRNA; actives raise or lower the signal
# How it was run: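 HepG2 cells transiently transfected with multiplexed cis-promoter reporter units sensing endogenous transcription factors; reporter mRNA measured 24 h after dosing by RT-PCR, 6-FAM labeling, HpaI digestion and capillary electrophoresis. Bidirectional fit versus DMSO.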
# [6] = biological target: Signal transducer and activator of transcription 3 (Homo sapiens) (UniProt P40763); assay: ATG_STAT3_CIS: Attagene CIS-FACTORIAL HepG2 Assay for human Signal Transducer and Activator of Transcription 3 (STAT3) (AID 2282963); settings: HepG2, Attagene cis-factorial STAT3 reporter transcription; actives raise or lower the signal
# Chain of Signal transducer and activator of transcription 3 (Homo sapiens) (P40763 whole entry, looked up): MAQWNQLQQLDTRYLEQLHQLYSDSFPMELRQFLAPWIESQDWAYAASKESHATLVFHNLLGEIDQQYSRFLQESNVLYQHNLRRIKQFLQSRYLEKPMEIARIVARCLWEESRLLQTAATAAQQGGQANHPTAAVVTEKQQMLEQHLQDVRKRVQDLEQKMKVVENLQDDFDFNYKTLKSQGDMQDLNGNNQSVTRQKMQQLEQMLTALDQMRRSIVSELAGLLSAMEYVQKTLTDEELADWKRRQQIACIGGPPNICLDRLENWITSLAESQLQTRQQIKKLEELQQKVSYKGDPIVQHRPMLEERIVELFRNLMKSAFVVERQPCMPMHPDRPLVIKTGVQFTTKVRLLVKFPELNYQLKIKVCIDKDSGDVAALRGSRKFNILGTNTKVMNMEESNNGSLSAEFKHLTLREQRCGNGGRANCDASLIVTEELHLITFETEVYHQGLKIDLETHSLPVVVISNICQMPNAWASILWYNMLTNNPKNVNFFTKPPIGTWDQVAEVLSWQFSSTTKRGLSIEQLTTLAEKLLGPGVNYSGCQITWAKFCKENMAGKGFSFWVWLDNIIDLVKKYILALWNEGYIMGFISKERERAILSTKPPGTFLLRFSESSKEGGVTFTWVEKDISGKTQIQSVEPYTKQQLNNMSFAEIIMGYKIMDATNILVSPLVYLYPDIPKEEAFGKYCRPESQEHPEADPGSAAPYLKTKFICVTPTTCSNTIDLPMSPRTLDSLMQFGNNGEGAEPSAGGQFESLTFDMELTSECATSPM
# How it was run: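 Transcript-level reporter assay. HepG2 transient MRTU transfection, 24 h exposure, fluorescence detection after RT-PCR and CE; DMSO baseline.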
# [7] = ATG_TA_CIS: Attagene CIS-FACTORIAL HepG2 Assay for human TA Basal Promoter (AID 2282964); settings: HepG2 Attagene CIS-factorial TA basal promoter reporter; actives raise or lower the signal
# How it was run: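 HepG2 cells transiently transfected with multiple reporter units under cis promoter elements, reporting endogenous transcription factor activity; this endpoint tracks the TA basal promoter as background control. Reporter mRNA after 24 h dosing measured by RT-PCR/capillary electrophoresis; bidirectional fits versus DMSO.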
# [8] = ATG_TCF_b_cat_CIS: Attagene CIS-FACTORIAL HepG2 Assay for human T-Cell-Factor with beta-catenin (TCF/b-cat) (AID 2282965); settings: HepG2 TCF/beta-catenin cis-reporter transcription, actives raise or lower the signal
# How it was run: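 In this cis-format system, transfected HepG2 cells report endogenous transcription factor activity. Readout after 24 h exposure is reporter transcript abundance from RT-PCR and capillary electrophoresis, analysed for gain or loss of signal versus DMSO.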
# [9] = ATG_TAL_CIS: Attagene CIS-FACTORIAL HepG2 Assay for human TAL Basal Promoter (AID 2282966); settings: HepG2 Attagene cis-factorial TAL promoter reporter; actives raise or lower the signal;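 further: background control endpoint measuring basal TAL promoter reporter mRNA not a specific factor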
# How it was run: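 In this cell-based multiplex, HepG2 liver cells bearing cis-promoter reporter constructs are dosed for 24 hours. Total RNA is reverse-transcribed and amplified, labelled fragments are sized by capillary electrophoresis, and signal changes are fitted bidirectionally versus DMSO.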
# [10] = ATG_TGFb_CIS: Attagene CIS-FACTORIAL HepG2 Assay for human Transforming Growth Factor (TGF) (AID 2282967); settings: HepG2 Attagene CIS TGFb reporter, mRNA transcription; actives raise or lower the signal
# How it was run: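 HepG2 cells transiently transfected with cis-promoter-driven multiple reporter units measure endogenous TF activity; reporter mRNA quantified at 24 h by RT-PCR, FAM labeling, HpaI digestion and capillary electrophoresis. Bidirectional fit vs DMSO.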
# [11] = biological target: Steroid hormone receptor ERR1 (Homo sapiens) (UniProt P11474); assay: ATG_ERRa_TRANS: Attagene TRANS-FACTORIAL HepG2 Assay for human Estrogen-Related Receptor alpha (ERRa) (AID 2282971; active means hit-call score of the fitted dose curve at least 0.9, where 1 is the maximum); settings: HepG2 Attagene TRANS reporter, ERRa transactivation
# Chain of Steroid hormone receptor ERR1 (Homo sapiens) (P11474 whole entry, looked up, the tested form may be a part): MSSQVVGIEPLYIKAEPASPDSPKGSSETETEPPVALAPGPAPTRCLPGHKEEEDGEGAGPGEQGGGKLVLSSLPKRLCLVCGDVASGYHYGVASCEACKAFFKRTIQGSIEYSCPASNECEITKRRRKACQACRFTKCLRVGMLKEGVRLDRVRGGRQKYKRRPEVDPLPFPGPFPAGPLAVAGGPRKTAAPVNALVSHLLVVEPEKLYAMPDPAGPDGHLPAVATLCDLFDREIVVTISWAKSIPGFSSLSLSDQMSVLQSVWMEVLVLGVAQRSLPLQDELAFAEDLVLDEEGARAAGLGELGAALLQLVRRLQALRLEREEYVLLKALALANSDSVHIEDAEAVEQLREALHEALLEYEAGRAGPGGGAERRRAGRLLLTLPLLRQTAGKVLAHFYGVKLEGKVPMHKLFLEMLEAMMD
# How it was run: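 Transfected HepG2, 24 h dosing, ERRa-Gal4 chimera driving GAL4-UAS reporter. Readout: reporter mRNA via RT-PCR plus capillary electrophoresis (fluorescence). Positive direction vs DMSO control.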
# [12] = biological target: X-box-binding protein 1 (Homo sapiens) (UniProt P17861); assay: ATG_Xbp1_CIS: Attagene CIS-FACTORIAL HepG2 Assay for human X-box Binding Protein 1 (XBP1) (AID 2282972); settings: HepG2 XBP1 cis-element reporter, Attagene multiplex; actives raise or lower the signal
# Chain of X-box-binding protein 1 (Homo sapiens) (P17861 whole entry, looked up): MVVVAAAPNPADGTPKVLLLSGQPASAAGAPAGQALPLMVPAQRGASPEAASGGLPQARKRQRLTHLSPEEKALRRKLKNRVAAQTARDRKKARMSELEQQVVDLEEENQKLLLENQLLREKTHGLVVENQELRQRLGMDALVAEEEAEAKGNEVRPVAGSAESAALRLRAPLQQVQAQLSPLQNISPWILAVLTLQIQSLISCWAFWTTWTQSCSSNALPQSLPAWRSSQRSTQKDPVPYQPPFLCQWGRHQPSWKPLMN
# How it was run: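 HepG2 cells transiently transfected with multiple cis-element reporter units report endogenous TF activity; 24 h exposure, then reporter mRNA measured by RT-PCR, 6-FAM labelling, HpaI digestion and capillary electrophoresis. Bidirectional fitting versus DMSO.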
# [13] = ATG_M_19_TRANS: Attagene TRANS-FACTORIAL HepG2 Assay for M19 Transcription Factor (Internal Marker) (AID 2282974; active means hit-call score of the fitted dose curve at least 0.9, where 1 is the maximum); settings: HepG2 Attagene TRANS-FACTORIAL M19 internal marker reporter
# How it was run: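 Using RT-PCR and capillary electrophoresis, reporter mRNA from transiently transfected human HepG2 cells was quantified following 24 h exposure; activity was fitted in the positive direction against DMSO.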
# [14] = biological target: Glucocorticoid receptor (Homo sapiens) (UniProt P04150); assay: ATG_GR_TRANS: Attagene TRANS-FACTORIAL HepG2 Assay for human Glucocorticoid Receptor (GR) (AID 2282978; active means hit-call score of the fitted dose curve at least 0.9, where 1 is the maximum;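 further: activators score as hits since higher reporter transcript over DMSO is fitted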); settings: HepG2 Attagene TRANS GR reporter, mRNA transcription
# Chain of Glucocorticoid receptor (Homo sapiens) (P04150 whole entry, looked up, the tested form may be a part): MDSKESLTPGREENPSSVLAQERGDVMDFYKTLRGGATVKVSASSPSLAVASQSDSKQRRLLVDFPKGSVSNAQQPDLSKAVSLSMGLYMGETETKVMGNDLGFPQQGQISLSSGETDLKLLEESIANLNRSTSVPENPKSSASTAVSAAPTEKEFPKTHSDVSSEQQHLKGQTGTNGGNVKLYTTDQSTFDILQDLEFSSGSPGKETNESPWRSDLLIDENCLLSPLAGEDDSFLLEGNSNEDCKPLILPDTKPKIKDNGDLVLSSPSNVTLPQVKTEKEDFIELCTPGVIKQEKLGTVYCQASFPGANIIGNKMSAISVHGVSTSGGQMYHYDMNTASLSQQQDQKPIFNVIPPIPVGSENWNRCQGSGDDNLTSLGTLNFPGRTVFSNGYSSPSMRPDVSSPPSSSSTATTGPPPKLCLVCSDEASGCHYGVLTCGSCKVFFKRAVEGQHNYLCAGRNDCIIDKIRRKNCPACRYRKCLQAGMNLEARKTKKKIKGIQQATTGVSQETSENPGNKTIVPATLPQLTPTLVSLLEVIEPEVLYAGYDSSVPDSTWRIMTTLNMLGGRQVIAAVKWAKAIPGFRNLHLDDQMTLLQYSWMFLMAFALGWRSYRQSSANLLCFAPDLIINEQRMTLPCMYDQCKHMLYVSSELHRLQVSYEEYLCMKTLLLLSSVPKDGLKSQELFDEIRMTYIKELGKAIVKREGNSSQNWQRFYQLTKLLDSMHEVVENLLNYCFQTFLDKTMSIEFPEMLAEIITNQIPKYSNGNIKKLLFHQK
# How it was run: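 Exogenous NR-GAL4 fusion activity was assessed through induced GAL4-UAS reporter transcripts in transfected human HepG2 cells, quantified after 24 h by RT-PCR and fluorescent capillary electrophoresis with DMSO as baseline.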
# [15] = biological target: Transcription factor Sp1 (Homo sapiens) (UniProt P08047); assay: ATG_Sp1_CIS: Attagene CIS-FACTORIAL HepG2 Assay for human Specificity Protein 1 (Sp1) (AID 2282961); settings: HepG2 Sp1 cis-reporter transcription, actives raise or lower the signal
# Chain of Transcription factor Sp1 (Homo sapiens) (P08047 whole entry, looked up, the tested form may be a part): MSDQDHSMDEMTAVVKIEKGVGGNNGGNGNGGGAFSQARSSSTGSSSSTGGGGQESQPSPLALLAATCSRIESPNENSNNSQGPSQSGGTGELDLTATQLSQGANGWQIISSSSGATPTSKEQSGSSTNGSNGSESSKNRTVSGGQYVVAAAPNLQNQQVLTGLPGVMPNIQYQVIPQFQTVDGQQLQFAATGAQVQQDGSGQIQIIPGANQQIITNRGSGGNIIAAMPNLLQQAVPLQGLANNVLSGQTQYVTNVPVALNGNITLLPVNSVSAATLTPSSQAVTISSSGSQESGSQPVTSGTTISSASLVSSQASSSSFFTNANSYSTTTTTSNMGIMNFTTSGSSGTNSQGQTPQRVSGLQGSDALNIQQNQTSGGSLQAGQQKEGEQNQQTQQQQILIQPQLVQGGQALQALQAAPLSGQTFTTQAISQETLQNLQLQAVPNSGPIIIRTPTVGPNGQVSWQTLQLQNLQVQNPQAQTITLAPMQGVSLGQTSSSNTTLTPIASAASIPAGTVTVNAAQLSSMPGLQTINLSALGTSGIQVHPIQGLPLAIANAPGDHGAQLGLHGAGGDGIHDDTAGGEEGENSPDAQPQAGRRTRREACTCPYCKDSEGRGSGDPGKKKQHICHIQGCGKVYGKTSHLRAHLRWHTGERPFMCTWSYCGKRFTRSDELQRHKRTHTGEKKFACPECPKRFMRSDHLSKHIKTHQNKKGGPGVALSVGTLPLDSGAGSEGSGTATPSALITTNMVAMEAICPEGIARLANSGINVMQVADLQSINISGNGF
# How it was run: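 Endpoint reflects endogenous Sp1 transcriptional activity, not an exogenous fusion protein: HepG2 cells with transfected cis-regulated reporters, 24 h dosing, RT-PCR/capillary electrophoresis mRNA read-out, DMSO-normalised bidirectional fit.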
# [16] = biological target: Estrogen-related receptor gamma (Homo sapiens) (UniProt P62508); assay: ATG_ERRg_TRANS: Attagene TRANS-FACTORIAL HepG2 Assay for human Estrogen-Related Receptor gamma (ERRg) (AID 2282977; active means hit-call score of the fitted dose curve at least 0.9, where 1 is the maximum;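 further: hits increase reporter signal over DMSO so potencies reflect activators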); settings: HepG2 Attagene TRANS reporter, ERRg transactivation
# Chain of Estrogen-related receptor gamma (Homo sapiens) (P62508 whole entry, looked up, the tested form may be a part): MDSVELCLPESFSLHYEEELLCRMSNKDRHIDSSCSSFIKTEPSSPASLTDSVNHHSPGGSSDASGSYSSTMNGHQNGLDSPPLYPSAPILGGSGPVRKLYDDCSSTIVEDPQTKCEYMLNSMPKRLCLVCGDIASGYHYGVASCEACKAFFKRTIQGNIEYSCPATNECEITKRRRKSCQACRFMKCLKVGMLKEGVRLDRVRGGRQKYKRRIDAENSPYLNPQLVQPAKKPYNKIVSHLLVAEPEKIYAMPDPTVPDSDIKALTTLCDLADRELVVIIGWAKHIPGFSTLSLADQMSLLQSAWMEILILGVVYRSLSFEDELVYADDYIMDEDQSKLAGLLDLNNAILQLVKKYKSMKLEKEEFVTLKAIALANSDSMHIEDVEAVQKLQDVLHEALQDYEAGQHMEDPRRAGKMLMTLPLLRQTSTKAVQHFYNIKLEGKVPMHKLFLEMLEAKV
# How it was run: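 Transfect HepG2 with multiple GAL4-UAS reporter transcription units; dose chemicals 24 h; isolate RNA, reverse-transcribe with oligo(dT), PCR-amplify, label with 6-FAM, digest with HpaI; size fragments by capillary electrophoresis. DMSO serves as negative control.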
# [17] = ATG_RORE_CIS: Attagene CIS-FACTORIAL HepG2 Assay for human RAR-related Orphan Receptor Element (RORE) (AID 2282959); settings: HepG2 Attagene cis-factorial RORE reporter, mRNA; actives raise or lower the signal
# How it was run: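 Transiently transfected HepG2 reporter cells were treated 24 h. Reporter transcripts were detected by RT-PCR and capillary electrophoresis, with bidirectional fitting against DMSO.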
# [18] = ATG_VDRE_CIS: Attagene CIS-FACTORIAL HepG2 Assay for human Vitamin D Receptor Element (VDRE) (AID 2282968); settings: HepG2 VDRE cis-reporter transcription, actives raise or lower the signal
# How it was run: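 RT-PCR/CE readout of reporter mRNA; HepG2, transient transfection, 24 h dosing; DMSO baseline; bidirectional analysis.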
# [19] = ATG_GAL4_TRANS: Attagene TRANS-FACTORIAL HepG2 Assay for GAL4 (Internal Marker) (AID 2282976; active means hit-call score of the fitted dose curve at least 0.9, where 1 is the maximum); settings: HepG2 Attagene TRANS GAL4 internal marker reporter
# How it was run: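 RT-PCR/capillary electrophoresis readout of reporter mRNA. HepG2, transient MRTU transfection (GAL4-UAS reporters), 24 h compound exposure. Background-control endpoint, positive direction vs DMSO baseline.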
# [20] = biological target: Nuclear receptor subfamily 1 group I member 3 (Homo sapiens) (UniProt Q14994); assay: ATG_CAR_TRANS: Attagene TRANS-FACTORIAL HepG2 Assay for human Constitutive Androstane Receptor (CAR) (AID 2282969; active means hit-call score of the fitted dose curve at least 0.9, where 1 is the maximum;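 further: activators raise reporter mRNA above DMSO so AC50 marks induction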); settings: HepG2 Attagene TRANS-FACTORIAL CAR reporter
# Chain of Nuclear receptor subfamily 1 group I member 3 (Homo sapiens) (Q14994 whole entry, looked up, the tested form may be a part): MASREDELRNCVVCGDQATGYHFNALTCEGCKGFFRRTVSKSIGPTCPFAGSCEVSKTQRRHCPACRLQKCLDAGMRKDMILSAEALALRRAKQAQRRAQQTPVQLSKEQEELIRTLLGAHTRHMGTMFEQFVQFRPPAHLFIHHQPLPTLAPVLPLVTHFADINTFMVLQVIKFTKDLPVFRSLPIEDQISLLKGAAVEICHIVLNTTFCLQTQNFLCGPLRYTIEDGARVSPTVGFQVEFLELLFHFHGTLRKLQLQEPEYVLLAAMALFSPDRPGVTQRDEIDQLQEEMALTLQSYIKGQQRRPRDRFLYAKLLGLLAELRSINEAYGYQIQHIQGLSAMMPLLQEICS
# How it was run: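 HepG2 cells transiently transfected with multiplexed GAL4-UAS reporter units expressing chimeric NR-Gal4 proteins; compound exposure 24 h. Reporter mRNA measured by RT-PCR, 6-FAM labelling, HpaI digestion and capillary electrophoresis; gain-of-signal fitted against DMSO baseline.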
compound,measurement,setting,value
Nc1ccccc1[N+](=O)[O-],outcome,[1],inactive
same,outcome,[2],inactive
same,outcome,[3],inactive
same,outcome,[4],inactive
same,outcome,[5],inactive
same,outcome,[6],inactive
same,outcome,[7],inactive
same,outcome,[8],inactive
same,outcome,[9],inactive
same,outcome,[10],inactive
same,outcome,[11],inactive
same,outcome,[12],inactive
same,outcome,[13],inactive
same,outcome,[14],inactive
Nc1ccc(NCCO)c([N+](=O)[O-])c1,outcome,[1],inactive
same,outcome,[2],inactive
same,outcome,[3],inactive
same,outcome,[4],inactive
same,outcome,[15],inactive
same,outcome,[6],inactive
same,outcome,[7],inactive
same,outcome,[8],inactive
same,outcome,[9],inactive
same,outcome,[10],inactive
same,outcome,[11],inactive
same,outcome,[12],inactive
same,outcome,[16],inactive
same,outcome,[14],inactive
CCCCC(CC)C(=O)OC(C)C (stereo unspecified),outcome,[1],inactive
same,outcome,[2],inactive
same,outcome,[17],inactive
same,outcome,[4],inactive
same,outcome,[15],inactive
same,outcome,[5],inactive
same,outcome,[6],inactive
same,outcome,[7],inactive
same,outcome,[8],inactive
same,outcome,[9],inactive
same,outcome,[10],inactive
same,outcome,[18],inactive
same,outcome,[12],inactive
same,outcome,[13],inactive
same,outcome,[19],inactive
C1=CC2C3C=CC(C3)C2C1 (stereo unspecified),outcome,[1],inactive
same,AC50,[2],36.3 µM (active)
same,outcome,[17],inactive
same,outcome,[4],inactive
same,outcome,[15],inactive
same,outcome,[5],inactive
same,outcome,[6],inactive
same,outcome,[7],inactive
same,outcome,[8],inactive
same,outcome,[9],inactive
same,outcome,[10],inactive
same,outcome,[18],inactive
same,outcome,[20],inactive
same,outcome,[11],inactive
same,outcome,[12],inactive
same,outcome,[13],inactive
same,outcome,[19],inactive
same,outcome,[14],inactive

# Source: PubChem BioAssay (EPA / NIEHS)
